HPGD block: blocks human HPGD enzyme activity; P15428; purified HPGD, NADH fluorescence kinetic, PGE2 substrate; Potency, µM, for the others: top-dose activity change, negative = inhibition, usual class: inhibitors; 150,000 compounds, 4.3% hits; note: potency is the fitted concentration of half-maximal effect
Target sequence (P15428 whole entry, looked up): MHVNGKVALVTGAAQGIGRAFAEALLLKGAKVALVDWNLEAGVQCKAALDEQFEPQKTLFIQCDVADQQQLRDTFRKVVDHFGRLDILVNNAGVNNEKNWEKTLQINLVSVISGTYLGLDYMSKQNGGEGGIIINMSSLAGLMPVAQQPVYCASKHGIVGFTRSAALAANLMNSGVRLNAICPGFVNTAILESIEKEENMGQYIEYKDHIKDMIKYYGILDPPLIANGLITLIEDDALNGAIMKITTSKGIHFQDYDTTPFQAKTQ
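20 nM HPGD preincubated 15 min at room temperature with compound in 50 mM Tris-HCl pH 8, 0.01% Tween 20. Started with 1 mM NAD+ and 30 uM prostaglandin E2; NADH fluorescence (360/450 nm) read 5 times over 30-s intervals, last minus first.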
Lamin A splicing: changes lamin A minigene splicing in HeLa cells; HeLa LMNA splicing GFP/RFP minigene ratio, 48 h; Potency, µM (series often up to 46.1 µM), inactives show at the top dose ratio change, negative = inhibition, actives largely listed as inhibitors; 200,000 compounds, 0.01% hits; active = well fitted inhibition curve with a large enough effect in the signal ratio, with a control signal flat, not every such curve was filed as active; inconclusive = small, poorly fitted or top-dose-only effect, or effect the other way, or a change in a side signal; the % refers to the signal ratio; note: potency is the fitted concentration of half-maximal effect
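Read-out is the ratio of GFP to DsRed2 object intensity, acquired by 488 nm laser-scanning cytometry on HeLa lamin A-EGFP minigene reporter cells. Compound incubation 48 hrs at 37 °C in Opti-MEM with 2% FBS; DMSO 0.5% final.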
Luc counter: Kinase-Glo luciferase inhibition (counter-screen). Q27757. Kinase-Glo luciferase, ATP luminescence, 8 min. Potency, µM (highest dose often 38.3 µM), for the others: top-dose activity change, negative = inhibition, actives largely listed as inhibitors. 200,000 compounds, 0.28% hits; active = well fitted inhibition curve with a large enough effect; inconclusive = small, poorly fitted or top-dose-only effect; note: potency is the fitted concentration of half-maximal effect; nearly all actives have a fitted effect of over 60% in size
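Luminescence was the read-out, taken after 8-minute incubation at ambient temperature. Luciferase turned over luciferin with 10 uM ATP in imidazole pH 7.2 buffer containing KCl, MgCl2, Tween 20 and BSA.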
ALDH1A1 block: ALDH1A1 (human) enzyme inhibition. Purified ALDH1A1, NADH fluorescence, propionaldehyde substrate. Potency, µM (top dose mostly 75.3 µM), for the others: at the top dose activity, negative = inhibition, hits mostly inhibitors. 220,000 compounds, 7.3% hits. AID 1030;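 note: potency is the fitted concentration of half-maximal effect; plate controls were no enzyme wells and a reference inhibitor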
PNC assembly inh: blocks assembly of the perinucleolar compartment | PC3M PTB-GFP, PNC prevalence imaging, 16 h; active compounds read low | activity change (PNC), negative = inhibition, % at 10 µM | 140,000 compounds, 3.1% hits | AID 2417;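 active = readout at or below -70, meaning at least 70% loss of cells showing the perinucleolar compartment, a nuclear body marking cancer cells; inconclusive = readout between -30 and a set limit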;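 note: plate controls were DMSO wells for no effect and camptothecin positive control wells for full effect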
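Read-out is percentage of cells bearing a perinucleolar compartment, from automated 20x imaging of fixed, Hoechst-stained PC3M PTB-GFP cells. Cells were seeded 4 h, then exposed 16 h to compound (23 nl of library stock) in duplicate plates.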
Active calls of the source: *; ? = inconclusive; . = no result shown; [ ] = remark or other dose. Shown are actives, neighbours in structure and some others; about 10% of the full set was active somewhere. Unless noted, calls come from the whole dose curve; as a rule, active = well fitted inhibition curve with a large enough effect (not every such curve was filed as active); inconclusive = small, poorly fitted or top-dose-only effect, or another doubt; inactive = no such curve, though single readings can be large or run the other way. Unless noted, % is set by controls: 0 for no effect and ±100 for the full control effect.

SMILES	HPGD block	Lamin A splicing	Luc counter	ALDH1A1 block	PNC assembly inh
Cc1cccc(NC(=S)NN2CCN(C)CC2)c1C	-8%	24%	2%	20%	51
Cc1oc(-c2ccccc2Cl)nc1CSc1nc2ncccc2[nH]1	.	-9%[46 µM]	.	.	.
COCCn1c(C)cc(C(=O)CSc2nc3ccccc3c(=O)[nH]2)c1C	16µM*	?	-3%	7%	?
Cc1cc(C2=NNC(=NC3CC3)SC2)c(C)n1-c1c(C)n(C)n(-c2ccccc2)c1=O	-19%	-4%	2%	25µM*	11
COCCCN=C1NN=C(c2cc(C)n(-c3ccccc3)c2C)CS1	-16%	?	2%	8.9µM*	?
COc1cccc(CNC(=O)CSC2=Nc3ccccc3C3=NC(C)C(=O)N23)c1OC (stereo not drawn)	.	1%[46 µM]	.	.	.
O=C(O)CC[C@@H](C(=O)O)N1C(=O)[C@@H]2[C@@H]3CC[C@H](C3)[C@@H]2C1=O	-2%	.	-1%[7.66 µM]	6%[13.5 µM]	.
CCSC1=NC2(CCCCC2)Nc2sc3c(c21)CCCC3	4.5µM*	13%	4%	7.1µM*	?
CC(=O)N1CCC[C@@]2(CCN(C(=O)Nc3ccccc3)C2)C1	-9%	.	-1%	5%	.
CCOC(=O)N1CCN(Cc2nc3c(c(=O)[nH]c(=O)n3C)n2Cc2ccccc2C)CC1	-3%	4%	3%	?	26
COc1cc(/C=C2\SC(N)=NC2=O)ccc1OCC(=O)Nc1ccc(C)cc1	4.5µM*	?	1%	7%	-19
Cc1ccc(-n2nnnc2SCC(=O)N2CCN(C(=O)c3ccco3)CC2)c(C)c1	-5%	-17%	-1%	?	-83*
Nc1cc(Cl)ccc1N1CCCCCC1	.	?	1%	18µM*	.
O=C(Nc1ccc2c(c1)OCCO2)c1ccc(S(=O)(=O)N2CCCCC2)cc1	-14%	?	11%	25µM*	?
COc1ccc(-c2n[nH]c(C)c2-c2cnn(-c3ccccc3)c2)c(O)c1	-9%	-17%	-4%	7.9µM*	-1
O=c1c(-c2ccco2)[n+]([O-])c2ccccc2n1OCc1ccccn1	-19%	10%	-1%	10µM*	-17
COc1ccc(-n2cnc3cc(C(=O)NC4CCCCCC4)ccc32)cc1	.	7%[46 µM]	.	.	.
O=C(CCN1CCCC1Cc1ccccc1)c1ccc2c(c1)OCCO2 (stereo not drawn)	-20%	?	3%	0.035µM*	30
Nc1scc2c(C(=O)N/N=C/c3ccc(Cl)cc3)nn(-c3ccccc3)c(=O)c12	14µM*	-8%	4%	10µM*	?
CCN(CCCNC(=O)CN1N=C(c2ccccc2)CCC1=O)c1ccccc1	.	-12%[46 µM]	.	.	.
CCN(CC)S(=O)(=O)c1cc(NS(=O)(=O)c2cc(Cl)ccc2Cl)ccc1C	-6%	?	2%	16µM*	-6
COc1ccc2cc(S(=O)(=O)N3CCCCC3)ccc2c1S(=O)(=O)N1CCCCC1	-7%	?	5%	0.18µM*	?
COc1cccc(Nc2n[nH]c(=S)s2)c1	10µM*	-15%	-4%	3.5µM*	?
O=C1Nc2ccccc2Oc2cc([N+](=O)[O-])cc(Oc3ccccc3)c21	-11%	?	1%	0%	14
Cc1ccc(-n2cnnn2)cc1S(N)(=O)=O	.	1%[46 µM]	.	.	.
SMILES	HPGD block	Lamin A splicing	Luc counter	ALDH1A1 block	PNC assembly inh
C=CCOC(=O)N[C@H](/C(C(=O)OC)=C(\C)NCc1ccccc1)c1ccc(Br)cc1	0%	.	-8%	?	.
CCCC(=O)c1ccc(N2CCC(C)CC2)c(F)c1	14µM*	5%	-1%	4%	8
CCCn1c(C)nc2c(NCC(C)(C)CN(C)C)nc(C)nc21	-6%	.	-3%	4%	.
S=c1[nH]nc(COc2ccc(Cl)cc2)o1	?	17%	2%	3.5µM*	5
COc1cc(OC)cc(C(=O)NCC(=O)OCC(=O)Nc2ncc(Cl)cc2Cl)c1	.	-1%[9.22 µM]	-1%	25µM*	.
O=C(CSc1nc2ccccc2c(=O)n1Cc1ccco1)N1CCCC1	.	-13%[46 µM]	2%	-5%	.
CCNS(=O)(=O)c1ccc(CCC(=O)NCCc2ccc(OC)cc2)cc1	.	.	2%	?	.

Screens: PubChem BioAssay, National Center for Advancing Translational Sciences (NCATS)
